Laboratory results from PubChem BioAssay AID1852 (Sanford-Burnham Center for Chemical Genomics, 2009).
In all, about 2,500 compounds went through this assay and about 1,100 (44%) were called active.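 Rule for the calls: active = inhibition above 50% at 4 µM in the single-point screen; inactive = inhibition of 50% or less.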 So high a share suggests a set chosen from earlier hits. Some of the results follow.

Experiment: blockers of TNF-a NF-kB luciferase induction – cell-based, HEK293T NF-kB-Luc, luminescence, selectivity assay for NOD1/NOD2 signaling inhibitor project, primary screen (AID 1852)
Details: TNF-a induced, 14 h, at 4 µM, active compounds read high

SMILES	inhibition
O=[N+]([O-])c1ccc(N/N=C/c2sc(N3CCOCC3)nc2-c2ccccc2)c(S(=O)(=O)Nc2ccccc2Cl)c1	88.5% (active)
CCNC(=O)/C(C#N)=C/c1c(N2CCN(c3ccc(OC)cc3)CC2)nc2c(C)cccn2c1=O	15.3% (inactive)
Cc1cc(C(=O)COc2cccnc2[N+](=O)[O-])c(C)n1-c1ccccc1F	38.6% (inactive)
COc1ccc(C(=O)Nc2ccccc2C(=O)N/N=C/c2ccccn2)cc1OC	102% (active)
COc1ccc(N(Cc2cc3cc(OC)ccc3[nH]c2=O)S(=O)(=O)c2ccc(NC(C)=O)cc2)cc1	16.3% (inactive)
COC(=O)CCn1nnc(-c2ccc(C(C)C)cc2)n1	71.7% (active)
COc1ccc(-n2ncc3c(N(C)C4CCCCC4)ncnc32)cc1	23.2% (inactive)
Cc1nc(N2CCN(C(=O)COc3ccccc3)CC2)c2c(C)c(C)sc2n1	23.4% (inactive)
NC(=O)c1c(NC(=O)C(=O)N2CCOCC2)sc2c1CCCC2	29.8% (inactive)
CCOc1cc(/C=C2\CN(C)C/C(=C\c3ccc(O)c(OCC)c3)C2=O)ccc1O	65.5% (active)
COc1ccccc1N1CCN(C(=O)C2CCCN(S(=O)(=O)c3ccc4c(c3)oc(=O)n4C)C2)CC1 (stereo unspecified)	19.5% (inactive)
Cc1ccc(S(=O)(=O)Nc2cccc3ncccc23)s1	96.4% (active)
O=C1C(Cl)=C(Nc2ccccc2)C(=O)c2ccccc21	-83.5% (inactive)
O=C(Nc1ccccc1C(=O)Nc1nnc(C(F)(F)F)s1)c1ccccc1	51% (active)
COc1ccc(N2CCN(S(=O)(=O)c3ccc4c(c3)NC(=O)C(C)S4)CC2)cc1 (stereo unspecified)	23.6% (inactive)
Cc1ccc(NC(=O)Cc2ncc(C(F)(F)F)cc2Cl)cc1Cl	-15.6% (inactive)
Cn1c(=O)c2c(nc(Oc3ccc4ccccc4c3)n2C)n(C)c1=O	40.5% (inactive)
O=C(CSc1nnnn1C1CC2CCC1C2)Nc1ccnc2ccccc12 (stereo unspecified)	54.8% (active)
CCOc1ccc(C(=O)NC2CCN(C(=O)Nc3ccccc3OC)CC2)cc1	14.2% (inactive)
O=C(Nc1nc2c(Cl)cccc2s1)c1ccc([N+](=O)[O-])o1	6.3% (inactive)
Cn1cccc1Cc1nnc(SCC(=O)Nc2ccc(Cl)cc2)n1-c1ccc(F)cc1	42% (inactive)
Cn1c2c(c(=O)n(C)c1=O)C(C(F)(F)F)(C(F)(F)F)N=C(c1ccc(Cl)cc1)N2	73.2% (active)
Cc1cc(C(=O)Nc2ccccc2C(=O)O)ccc1NC(=O)COc1ccccc1Cl	-11.7% (inactive)
Cc1ccc(NC(=O)Nc2cccc([N+](=O)[O-])c2)cc1F	-50.5% (inactive)

SMILES	inhibition
Cc1ccc(C)c(NC(=O)CSc2nc3nc(-c4cccs4)cc(C(F)(F)F)c3c(=O)[nH]2)c1	86.9% (active)
C=C(C)C(=O)O[C@H]1C/C(C)=C\C(=O)/C=C(\C)[C@H](O)[C@@H]2OC(=O)C(=C)[C@@H]21	102% (active)
Cc1ccccc1NC1=C/C(=N\S(=O)(=O)c2ccc(C(=O)O)cc2)c2ccccc2C1=O	104% (active)
COc1ccccc1NC(=O)C1CCCN(S(=O)(=O)c2ccc3c(c2)CC(C)N3C(C)=O)C1 (stereo unspecified)	47.2% (inactive)
O=C(Nc1nc(-c2ccccc2)cs1)c1ccccc1NS(=O)(=O)c1ccc(F)cc1	91.5% (active)
COc1ccc(C(=O)c2c(C(F)(F)F)oc3c2C(=O)c2ccccc2C3=O)cc1	100% (active)
C=CCN1C(=O)/C(=C/c2ccc(OC(C)=O)c(OCC)c2[N+](=O)[O-])SC1=S	56.7% (active)
O=C(Nc1ccccc1C(=O)O)c1cc(S(=O)(=O)Nc2cccc(F)c2)ccc1Cl	58.9% (active)
NC(=O)c1c(NC(=O)CCCC(=O)O)sc2c1CCCCCC2	16.7% (inactive)
Cc1ccc(S(=O)(=O)c2cc3ccccc3oc2=O)cc1	29.7% (inactive)
CCc1ccc(S(=O)(=O)/N=C2\C=C(Nc3ccc(O)cc3)C(=O)c3ccccc32)cc1	106% (active)
Cc1oc(-c2ccccc2Cl)nc1CSc1nc2c(c(=O)[nH]1)CCCC2	19.1% (inactive)
O=C(Nc1nnc(SCc2ccc(F)cc2)s1)c1ccccn1	109% (active)
O=C(O)c1c(NC(=O)c2cccc3ccccc23)sc2c1CCC2	53.9% (active)
Cc1c(C)c2ccc(OCC(=O)Nc3ccccn3)c(C)c2oc1=O	76.2% (active)
O=C1NC(=O)/C(=C\c2ccccc2Oc2ccc(F)c(F)c2)S1	55.7% (active)
Cc1nc2ccc(NS(=O)(=O)c3ccc4c(c3)OCCO4)cc2s1	72.1% (active)
COc1ccc(C(C(=O)NC2CCCCC2)N(C(=O)CCl)c2ccc(Cl)cc2)cc1 (stereo unspecified)	20.4% (inactive)
O=C(O)COc1ccc(-c2nccc(-c3ccccn3)n2)cc1	43.3% (inactive)
O=C(Nc1cccc(Br)c1)c1ccc(Cl)c(S(=O)(=O)N2CCOCC2)c1	45.4% (inactive)
COc1ccc(-c2nc3nc(N)nn3cc2C)cc1F	22.9% (inactive)
COc1cc(CNc2ccc3[nH]c(=O)[nH]c3c2)ccc1OCc1c(F)cccc1Cl	49.2% (inactive)
N#C/C(=C(/O)COC(=O)COc1cccc(Br)c1)c1nc2ccccc2[nH]1	33% (inactive)
COc1cc(/C=C2/SC(=Nc3ccc(O)cc3)NC2=O)ccc1O	89.8% (active)

SMILES	inhibition
O=C(OCn1ncc(Br)c(Br)c1=O)c1c(F)cccc1F	82.5% (active)
O=C(CCC(=O)N1CCOc2ccccc21)NCc1ccccn1	18.7% (inactive)
COc1ccc(NC(=O)CN(C)C(=O)c2ccccc2OC)cc1	-11.8% (inactive)
COC(=O)c1sc(NC(=O)c2cc(-c3ccccc3)nc3ccccc23)c(C#N)c1C	75.2% (active)
CCOC(=O)C1=C(C)N=c2s/c(=C/c3cccc([N+](=O)[O-])c3O)c(=O)n2C1c1ccccc1 (stereo unspecified)	74.5% (active)
COc1ccccc1NC(=O)CSc1nnc(Cc2cccn2C)n1-c1ccc(F)cc1	-5.9% (inactive)
COc1cccc(/C=C2/SC(=S)N(CCCC(=O)Nc3ccc(O)cc3)C2=O)c1	19.5% (inactive)
COc1ccc(-c2nnc(Sc3nc4ccccc4o3)c3ccccc23)cc1	-25.6% (inactive)
N#CC(C#N)=C(Nc1ccc(F)cc1)SCc1cccc(Br)c1	54.7% (active)
Cc1nc2cc(NC(=O)c3ccc([N+](=O)[O-])s3)ccc2s1	31.8% (inactive)
Cc1ccc(CS(=O)(=O)c2ccc(C(=O)N3CCN(c4ccccn4)CC3)cc2[N+](=O)[O-])cc1	53% (active)
CC1CCCCC1NC(=O)NC(=O)CCl (stereo unspecified)	68.1% (active)
CC1Cc2ccccc2N1S(=O)(=O)c1cccc(C(=O)N2CCN(c3ncccn3)CC2)c1 (stereo unspecified)	58.4% (active)
COc1ccc(C(=O)N/N=C(\c2ccccc2)c2ccccn2)cc1	46.3% (inactive)
O=C(Nc1ccccc1Cl)/C(Cl)=C(\Cl)S(=O)c1ccccc1 (stereo unspecified)	107% (active)
O=C(Nc1cccc(C(=O)O)c1)Nc1ccccc1Cl	-17.8% (inactive)
Cc1nc(C)c(-c2ccc(SCC(=O)Nc3cccc(Cl)c3)nn2)s1	35% (inactive)
CC(C)(C)C1CCC2(CC1)C(C#N)=C(SCC(=O)NC1CCCCC1)NC(=O)C2C#N (stereo unspecified)	-10.7% (inactive)
O=C(CCl)Nc1cn(-c2ccccc2)nc1-c1ccc(F)cc1	-16.2% (inactive)
O=C(Nc1nccs1)c1sc2cc(Cl)ccc2c1Cl	103% (active)
CC(C)C(=O)NC(c1cccs1)c1cc([N+](=O)[O-])c2cccnc2c1O (stereo unspecified)	54.8% (active)
O=c1[nH]c(-c2ccccn2)nc2sc(-c3ccccc3)cc12	97.3% (active)
O=C(CCCn1c(=S)[nH]c2cc3c(cc2c1=O)OCO3)N1CCN(c2ccc(Cl)cc2)CC1	35.9% (inactive)
